From PubChem
JMJD2A Tudor – JMJD2A Tudor domain (human) inhibition. AlphaScreen JMJD2A-Tudor / H3K4me3 peptide binding. Potency, µM (doses to about 114 µM), without a hit: at the top dose activity change, negative = inhibition, usual class: inhibitors. actives 4.4% (n = 390,000). AID 504339; note: % is set by controls: 0 for no effect and ±100 for the full control effect; nearly all actives have a fitted effect of over 50% in size
G9a inh – G9a (human) methyltransferase inhibition. Q96KQ7. G9a H3K9 monomethylation, AlphaScreen, 2 h. Potency, µM (doses to about 102 µM), without a hit: at the highest dose activity, negative = inhibition, usual class: inhibitors. actives 8.8% (n = 350,000); note: % is set by controls: 0 for no effect and ±100 for the full control effect; nearly all actives have a fitted effect of over 75% in size
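Chemiluminescent proximity detection of H3K9 monomethylation, read after 10 min bead incubation in the dark. Reaction: 20 nM G9a, 500 nM biotin-H3K9 peptide, 20 uM SAM cofactor, 2 h, room temperature, following 15 min enzyme-compound preincubation.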
L3MBTL1 inh – L3MBTL1 (human) inhibition | Q9Y468 | AlphaScreen L3MBTL1–H3K9me1 peptide binding | Potency, µM (titrated, usually from 57.1 µM), without a hit: at the highest dose activity, negative = inhibition, actives largely listed as inhibitors | actives 0.66% (n = 230,000); note: % is set by controls: 0 for no effect and ±100 for the full control effect; nearly all actives have a fitted effect of over 60% in size
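Read-out is AlphaScreen signal from streptavidin donor and nickel chelate acceptor beads (10 ug/mL final each) bridging L3MBTL1 (50 nM) and biotinylated K9-monomethylated H3(1-15) peptide (75 nM), after 30 min compound exposure at room temperature.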
HP1b chromo inh – blocks HP1-beta chromodomain binding to methylated histone tails | actives 0.56% (n = 390,000) | P83916 | AID 540317 | AlphaScreen HP1-beta / biotin-H3K9me3 peptide binding | Potency, µM (top dose mostly 114 µM), for inactives: top-dose activity change, negative = inhibition, hits mostly inhibitors; note: nearly all actives have a fitted effect of over 70% in size
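Compound inhibition of the preformed complex between 50 nM HP1-beta and 50 nM biotinylated H3K9me3 peptide was read by AlphaScreen. Buffer was PBS pH 7.4 with 0.01% Tween-20. Incubations ran 30 min at room temperature, with 10 ug/mL donor/acceptor beads.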
BAZ2B inh – BAZ2B (human) inhibition. Potency, µM (highest dose often 114 µM), inactives show at the highest dose activity change, negative = inhibition, hits mostly inhibitors. actives 4.4% (n = 360,000). Q9UIF8. AlphaScreen BAZ2B-H3K14Ac peptide displacement; note: % is set by controls: 0 for no effect and ±100 for the full control effect; nearly all actives have a fitted effect of over 60% in size
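AlphaScreen displacement of biotin-H3(5-23)K14Ac peptide (50 nM final) from BAZ2B (50 nM final) in PBS pH 7.4, 0.01% Tween-20; complex preformed 30 min RT, then compounds (top 110 uM) 30 min RT, beads 20 min dark.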
Active calls of the source: *; [ ] = dose if it differs, or a comment. Rows were chosen to be rich in hits. Some 11% of all compounds tested hit in one or more screens of this group. Calls come from the whole dose curve; as a rule, active = well fitted inhibition curve with a large enough effect; inconclusive = small, poorly fitted or top-dose-only effect; inactive = no such curve, though single readings can be large or run the other way. Potency is the fitted concentration of half-maximal effect.

What do the screens show for `O=c1[nH]c2c(s1)C(c1ccccc1)C1C3CCC(C3)C1S2` (stereo not drawn)?
JMJD2A Tudor: -28%; G9a inh: 45µM*; HP1b chromo inh: 5%; BAZ2B inh: -22%

Results for COc1ccc(CNC(=O)c2sc3nc4n(c(=O)c3c2C)CCCCC4)cc1 ?
JMJD2A Tudor: 89µM*; G9a inh: 14µM*; HP1b chromo inh: 3%; BAZ2B inh: 16µM*

How did CN(Cc1ccco1)C(=O)CCc1nc2sc3c(c2c(=O)[nH]1)CCCC3 do in these assays?
JMJD2A Tudor: inconclusive; G9a inh: 79µM*; HP1b chromo inh: -2%; BAZ2B inh: inconclusive

Results for COc1ccc2nc(SCCC(=O)O)cc(C)c2c1 ?
JMJD2A Tudor: -16%; G9a inh: -27%; L3MBTL1 inh: -2%; HP1b chromo inh: -10%; BAZ2B inh: -11%

Results for CC(C)(C)C(=O)Nc1nnc2n1CCS2 ?
JMJD2A Tudor: -10%; G9a inh: -50%[59 µM]; HP1b chromo inh: 15%[57 µM]; BAZ2B inh: -1%

Results for CC(=O)Nc1ccc(NC(=O)CN(C)S(=O)(=O)c2ccc3c(c2)CCC(=O)N3)cc1 ?
JMJD2A Tudor: -3%; G9a inh: 41%; HP1b chromo inh: 21%; BAZ2B inh: -10%

What do the screens show for `O=[N+]([O-])c1ccccc1CN1CCN(c2ncccn2)CC1`?
JMJD2A Tudor: 18µM*; G9a inh: inconclusive; L3MBTL1 inh: 3%; HP1b chromo inh: inconclusive; BAZ2B inh: 50µM*

What do the screens show for `CCOc1ccc(/C=C/c2nc(C#N)c(Nc3ccc(OCC)cc3)o2)cc1`?
JMJD2A Tudor: -17%; G9a inh: -1%[59 µM]; HP1b chromo inh: 21%; BAZ2B inh: -23%

What do the screens show for `O=C(NC1CC(=O)N(c2ccc(F)cc2)C1)c1cc2ccccc2o1` (stereo not drawn)?
JMJD2A Tudor: -9%; G9a inh: 3%[59 µM]; HP1b chromo inh: 44%; BAZ2B inh: -2%

What do the screens show for `COc1ccc2ccccc2c1C1CC(=O)N2CN(Cc3ccco3)CSC2=C1C#N` (stereo not drawn)?
JMJD2A Tudor: inconclusive; G9a inh: 0.56µM*; L3MBTL1 inh: -5%; HP1b chromo inh: inconclusive; BAZ2B inh: -27%

What do the screens show for `CCS(=O)(=O)N1CCN(S(=O)(=O)c2ccc(Cl)s2)CC1`?
JMJD2A Tudor: -1%; G9a inh: 16µM*; HP1b chromo inh: 38%; BAZ2B inh: 50µM*

What do the screens show for `COC(=O)C1CSc2[nH]c(=O)sc2C1c1ccc(O)c(OC)c1` (stereo not drawn)?
JMJD2A Tudor: -20%; G9a inh: 14µM*; HP1b chromo inh: 2%; BAZ2B inh: -32%

Results for CCOC(=O)C1CCCN(CC(O)COc2ccccc2C(C)=O)C1 (stereo not drawn) ?
JMJD2A Tudor: -18%; G9a inh: inconclusive; HP1b chromo inh: 6%; BAZ2B inh: -4%

How did COc1ccc(NC2=CC(=O)CC(c3ccc(C)cc3)C2)c(OC)c1 (stereo not drawn) do in these assays?
JMJD2A Tudor: 79µM*; HP1b chromo inh: -16%

How did COc1cccc(NC(=O)c2oc3ccc(S(=O)(=O)N(C)C4CCCCC4)cc3c2C)c1 do in these assays?
JMJD2A Tudor: -15%; G9a inh: -4%[59 µM]; HP1b chromo inh: 25%; BAZ2B inh: -3%

Results for CCc1ccc(NC(=O)CSc2nc(-c3ccccc3Cl)nc3c2Cc2c(CO)cnc(C)c2O3)cc1 ?
JMJD2A Tudor: 13%; G9a inh: 10%[59 µM]; HP1b chromo inh: 24%; BAZ2B inh: -1%

How did O=c1c(-c2cccs2)nc2cnc(N3CCNCC3)nc2n1CCc1ccccc1 do in these assays?
G9a inh: 8%[0.501 µM]

What do the screens show for `COc1ccc(NC(=O)NNS(=O)(=O)c2ccc(Br)cc2)cc1`?
JMJD2A Tudor: -8%; G9a inh: 10%; HP1b chromo inh: 16%; BAZ2B inh: -21%

How did Clc1ccc(CNC2CCCC2)c(Cl)c1 do in these assays?
JMJD2A Tudor: 8%; G9a inh: 8%[59 µM]; HP1b chromo inh: 27%; BAZ2B inh: 12%

How did CCOc1ccccc1C(=O)N1CCCCC1CCN1CCOCC1 (stereo not drawn) do in these assays?
JMJD2A Tudor: -19%; G9a inh: -6%[59 µM]; HP1b chromo inh: 39%; BAZ2B inh: 0%

How did Cc1csc(SCC(=O)Nc2ccc3[nH]c(=O)[nH]c3c2)n1 do in these assays?
JMJD2A Tudor: -9%; L3MBTL1 inh: 4%; HP1b chromo inh: 37%
